Assay [1] is described as follows: NCI Yeast Anticancer Drug Screen. Data for the rad50 strain (AID 155).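 Note: 0% = growth of vehicle-only cultures of the same strain.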 The conditions noted are these: S. cerevisiae rad50 strain growth inhibition, active compounds read high. In short, it runs like this:
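Cells are treated with compound, grown, and their growth is then scored against vehicle-only cultures of the same repair-deficient yeast strain.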

The nature of assay [2]: NCI Yeast Anticancer Drug Screen. Data for the mec2-1 strain (AID 157). The conditions noted are these: S. cerevisiae mec2-1 strain, active compounds read high. An outline of the steps: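 Strain: mec2-1 (DNA repair/cell cycle alteration). Compound exposure, then growth measured; inhibition expressed relative to vehicle.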
Assay [3] in a line: NCI Yeast Anticancer Drug Screen. Data for the sgs1 mgt1 strain (AID 161).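 Note: 0% = growth of cultures given vehicle only.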 Conditions: S. cerevisiae sgs1 mgt1 strain, active compounds read high. In short, it runs like this:
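Genetically altered yeast, compound exposure, growth inhibition relative to vehicle.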

Assay [4] can be described thus: NCI Yeast Anticancer Drug Screen. Data for the cln2 rad14 strain (AID 165).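 Note: 0% = growth equal to vehicle treated cultures.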 The conditions noted are these: S. cerevisiae cln2 rad14 strain, active compounds read high. In short, it runs like this: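 Compounds are applied to the cln2 rad14 yeast strain, and growth is then compared with that of vehicle-treated cultures to give inhibition.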
The nature of assay [5]: NCI Yeast Anticancer Drug Screen. Data for the bub3 strain (AID 167). Conditions: S. cerevisiae bub3 mutant strain, active compounds read high. An outline of the steps: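 Part of a panel of yeast mutants defective in DNA damage repair or cell cycle regulation. Each strain is grown with compound, and inhibition is calculated relative to solvent-treated cultures.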
Assay [6] in a line: NCI Yeast Anticancer Drug Screen. Data for the mlh1 rad18 strain (AID 175). Conditions: S. cerevisiae mlh1 rad18 strain growth inhibition, active compounds read high. An outline of the steps: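 Read-out is yeast growth inhibition, calculated against vehicle-only controls. The compound was applied to a strain engineered with DNA damage repair alterations.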
The mark [7] stands for this setting: at 5.0 µM (retest, dose inferred, filed as 0.5).
The mark [8] stands for this setting: at 50.0 µM (retest, dose inferred, filed as 5.0).

SMILES strings stand for the structures. The panel holds about 79,000 compounds, 15% with a hit somewhere; the sample as a whole holds those more often. A number with no mark means an inactive call. Activity calls are given as the source filed them. Cut-off read from the data, not from the text of the source: active = growth inhibition above about 70%; inactive = the rest.

On to `COc1nc(NC2OC(CO)C(O)C(O)C2O)c(Cl)c(=O)[nH]1` (stereo not given), for which the growth inhibition was 1% in assay [1] (setting [7]); 1% in assay [1] (setting [8]); 47.5% in assay [1] (at 50.0 µM); 4% in assay [2] (setting [7]); 12% in assay [2] (setting [8]); -0.6% in assay [2] (at 50.0 µM). In addition, the growth inhibition in assay [3] (setting [7]) is 12%; in assay [3] (setting [8]), 4%; in assay [3] (at 50.0 µM), 24.1%; in assay [4] (setting [7]) it was 7%; in assay [4] (setting [8]) it was 11%; in assay [4] (at 50.0 µM) it was 20.6%. In addition, the growth inhibition is 4% in assay [5] (setting [7]); 14% in assay [5] (setting [8]); 15.3% in assay [5] (at 50.0 µM); 4% in assay [6] (setting [7]); 5% in assay [6] (setting [8]); 1.65% in assay [6] (at 50.0 µM).

As to `CC/C(C)=C1\CCC(CN2CCOCC2)C1=O` (stereo not given), the growth inhibition was 24% in assay [1] (setting [7]); 61% in assay [1] (setting [8]); 79% (active) in assay [1] (at 50.0 µM); 20% in assay [2] (setting [7]); 77% (active) in assay [2] (setting [8]); 72% (active) in assay [2] (at 50.0 µM). Besides, the growth inhibition in assay [3] (setting [7]) was 24%; in assay [3] (setting [8]), 70% (active); in assay [3] (at 50.0 µM), 66.3%; in assay [4] (setting [7]) it was 31%; in assay [4] (setting [8]), 45%; in assay [4] (at 50.0 µM), 48.8%. Moreover, the growth inhibition in assay [5] (setting [7]) was 31%; in assay [5] (setting [8]), 94% (active); in assay [5] (at 50.0 µM) it was 62.9%; in assay [6] (setting [7]), 14%; in assay [6] (setting [8]) it was 90% (active); in assay [6] (at 50.0 µM) it was 79.2% (active).

`COc1ccc(C(=O)C(CN2CCOCC2)CN2CCOCC2)cc1`: the growth inhibition in assay [1] (setting [7]) is 11%; in assay [1] (setting [8]), -10%; in assay [1] (at 50.0 µM), 96.2% (active); in assay [2] (setting [7]), 20%; in assay [2] (setting [8]), -6%; in assay [2] (at 50.0 µM), 97.2% (active). Also, the growth inhibition in assay [3] (setting [7]) is 23%; in assay [3] (setting [8]), -6%; in assay [3] (at 50.0 µM), 97.7% (active); in assay [4] (setting [7]), 11%; in assay [4] (setting [8]), -11%; in assay [4] (at 50.0 µM) it was 92.3% (active). Moreover, the growth inhibition in assay [5] (setting [7]) was 10%; in assay [5] (setting [8]), -5%; in assay [5] (at 50.0 µM), 95.7% (active); in assay [6] (setting [7]), 18%; in assay [6] (setting [8]) it was -2%; in assay [6] (at 50.0 µM) it was 97.2% (active).

On to `O=C1O/C(=C(/Cl)c2c3ccccc3cc3ccccc23)c2ccccc21`, for which the growth inhibition in assay [1] (setting [7]) is -22%; in assay [1] (setting [8]), 95% (active); in assay [1] (at 50.0 µM) it was 81.1% (active); in assay [2] (setting [7]), -13%; in assay [2] (setting [8]), 92% (active); in assay [2] (at 50.0 µM), 80.2% (active). Further, the growth inhibition is -15% in assay [3] (setting [7]); 96% (active) in assay [3] (setting [8]); 82.3% (active) in assay [3] (at 50.0 µM); -4% in assay [4] (setting [7]); 94% (active) in assay [4] (setting [8]); 68.7% in assay [4] (at 50.0 µM). Besides, the growth inhibition in assay [5] (setting [7]) was -25%; in assay [5] (setting [8]), 95% (active); in assay [5] (at 50.0 µM), 84.5% (active); in assay [6] (setting [7]), 27%; in assay [6] (setting [8]), 95% (active); in assay [6] (at 50.0 µM) it was 82.2% (active).

As for `O=C(/C=C/c1ccccc1)NOC(=O)/C=C/c1ccccc1`, the growth inhibition in assay [1] (setting [7]) is 42%; in assay [1] (setting [8]), 93% (active); in assay [1] (at 50.0 µM) it was 97.5% (active); in assay [2] (setting [7]) it was 34%; in assay [2] (setting [8]), 95% (active); in assay [2] (at 50.0 µM), 99.2% (active). Also, the growth inhibition is 66% in assay [3] (setting [7]); 94% (active) in assay [3] (setting [8]); 98.9% (active) in assay [3] (at 50.0 µM); 25% in assay [4] (setting [7]); 91% (active) in assay [4] (setting [8]); 98.5% (active) in assay [4] (at 50.0 µM). Besides, the growth inhibition was 34% in assay [5] (setting [7]); 92% (active) in assay [5] (setting [8]); 99% (active) in assay [5] (at 50.0 µM); 42% in assay [6] (setting [7]); 93% (active) in assay [6] (setting [8]); 98.5% (active) in assay [6] (at 50.0 µM).

On to `Clc1ccc(CNc2ccc(Cl)c(Cl)c2)cc1`, for which the growth inhibition in assay [1] (setting [7]) was 8%; in assay [1] (setting [8]), 95% (active); in assay [1] (at 50.0 µM) it was 97.8% (active); in assay [2] (setting [7]), 36%; in assay [2] (setting [8]), 97% (active); in assay [2] (at 50.0 µM), 98.2% (active). Moreover, the growth inhibition in assay [3] (setting [7]) was 11%; in assay [3] (setting [8]), 97% (active); in assay [3] (at 50.0 µM), 98.2% (active); in assay [4] (setting [7]), -10%; in assay [4] (setting [8]), 91% (active); in assay [4] (at 50.0 µM), 97.7% (active). Further, the growth inhibition in assay [5] (setting [7]) is 2%; in assay [5] (setting [8]), 96% (active); in assay [5] (at 50.0 µM), 97.5% (active); in assay [6] (setting [7]), 15%; in assay [6] (setting [8]) it was 95% (active); in assay [6] (at 50.0 µM), 97% (active).

For the compound `C(=NCCc1ccccc1)c1ccccc1B1OB(c2ccccc2C=NCCc2ccccc2)OB(c2ccccc2C=NCCc2ccccc2)O1`, the growth inhibition in assay [1] (setting [7]) was 94% (active); in assay [1] (setting [8]), 99% (active); in assay [1] (at 50.0 µM) it was 99.6% (active); in assay [2] (setting [7]), 93% (active); in assay [2] (setting [8]) it was 100% (active); in assay [2] (at 50.0 µM), 99.8% (active). Further, the growth inhibition in assay [3] (setting [7]) is 90% (active); in assay [3] (setting [8]), 99% (active); in assay [3] (at 50.0 µM) it was 99.7% (active); in assay [4] (setting [7]), 77% (active); in assay [4] (setting [8]), 98% (active); in assay [4] (at 50.0 µM), 99.3% (active). For the same compound, the growth inhibition in assay [5] (setting [7]) is 79% (active); in assay [5] (setting [8]) it was 99% (active); in assay [5] (at 50.0 µM), 99.7% (active); in assay [6] (setting [7]) it was 92% (active); in assay [6] (setting [8]), 99% (active); in assay [6] (at 50.0 µM) it was 99.5% (active).

Turning to `O=C(O)CSc1ccc(N=C=S)cc1`, the growth inhibition in assay [1] (setting [7]) is -5%; in assay [1] (setting [8]), 96% (active); in assay [1] (at 50.0 µM) it was -8.1%; in assay [2] (setting [7]), 3%; in assay [2] (setting [8]), 91% (active); in assay [2] (at 50.0 µM), 8.15%. Further, the growth inhibition was 9% in assay [3] (setting [7]); 93% (active) in assay [3] (setting [8]); -2.75% in assay [3] (at 50.0 µM); -9% in assay [4] (setting [7]); 69% in assay [4] (setting [8]); 4.8% in assay [4] (at 50.0 µM). The growth inhibition in assay [5] (setting [7]) is -27%; in assay [5] (setting [8]), 95% (active); in assay [5] (at 50.0 µM) it was 0.55%; in assay [6] (setting [7]), 37%; in assay [6] (setting [8]), 98% (active); in assay [6] (at 50.0 µM), -2.35%.

For the compound `CCCCCCCCCCCCCCSC(=N)N`, the growth inhibition in assay [1] (setting [7]) is 99% (active); in assay [1] (setting [8]), 95% (active); in assay [1] (at 50.0 µM), 66.3%; in assay [2] (setting [7]), 65%; in assay [2] (setting [8]), 97% (active); in assay [2] (at 50.0 µM), 98.5% (active). Moreover, the growth inhibition in assay [3] (setting [7]) was 100% (active); in assay [3] (setting [8]) it was 95% (active); in assay [3] (at 50.0 µM) it was 45.5%; in assay [4] (setting [7]) it was 41%; in assay [4] (setting [8]), 95% (active); in assay [4] (at 50.0 µM), 54.5%. Also, the growth inhibition was 100% (active) in assay [5] (setting [7]); 96% (active) in assay [5] (setting [8]); 98.7% (active) in assay [5] (at 50.0 µM); 95% (active) in assay [6] (setting [7]); 96% (active) in assay [6] (setting [8]); 97.7% (active) in assay [6] (at 50.0 µM).

On to `CC(COC(=O)C(c1ccccc1)C1C=CCCC1)CN1CCCC1` (stereo not given), for which the growth inhibition is -1% in assay [1] (setting [7]); 60% in assay [1] (setting [8]); 70.4% (active) in assay [1] (at 50.0 µM); 18% in assay [2] (setting [7]); 51% in assay [2] (setting [8]); 46.8% in assay [2] (at 50.0 µM). The growth inhibition in assay [3] (setting [7]) is 21%; in assay [3] (setting [8]), 61%; in assay [3] (at 50.0 µM), 72.8% (active); in assay [4] (setting [7]), 4%; in assay [4] (setting [8]), 34%; in assay [4] (at 50.0 µM) it was 86.5% (active). Besides, the growth inhibition in assay [5] (setting [7]) is 0%; in assay [5] (setting [8]), 36%; in assay [5] (at 50.0 µM) it was 74.5% (active); in assay [6] (setting [7]), 35%; in assay [6] (setting [8]), 74% (active); in assay [6] (at 50.0 µM) it was 90.3% (active).
